Holding throughout (assay): growth (OD600 after 10 h); higher = more growth (less inhibition)
In experiment [1] the test system is E. coli TESEC Alr+ wild-type control. The note with it: compound 0.1 mM; raw OD600 reference: median of DMSO wells 0.241, cell-free background 0.041. As to the method:
(§1)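 TESEC Mtb Alr E. coli, or the Alr+ wild-type control, in 384-well plates with Prestwick library compounds at 0.1 mM and 1% DMSO, across arabinose induction levels of 1E3 to 1E7 nM. Growth is read as OD600 after 10 h at 37 °C in triplicate biological replicates.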

For experiment [2], the system named is E. coli TESEC Mtb Alr. As to conditions: compound 0.1 mM. As to the method: as §1
A further experiment has as its system E. coli TESEC Mtb Asd. The note with it: compound 0.1 mM. As to the method: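 TESEC E. coli strains in which the native enzyme is deleted and replaced by arabinose-inducible Mtb Asd, DapB, CysH or TrpD, each grown in its selective medium. Strains were screened against the Prestwick library at 0.1 mM and 1% DMSO in 384-well format at low and high arabinose induction. Growth is read as OD600 after 10 h in triplicate.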

The test system of experiment [3] is E. coli TESEC Alr+ wild-type control. The note with it: compound 0.1 mM; raw OD600 reference: median of DMSO wells 0.49, cell-free background 0.052. As to the method:
(§2)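 TESEC Mtb Alr E. coli (ΔaraC ΔtolC ΔentC Δalr ΔdadX, arabinose-inducible Mtb Alr) or the Alr+ wild-type control strain, grown in defined M9-fructose medium without D-alanine in 96-well plates with Prestwick library compounds at 0.1 mM and 1% DMSO. Low Alr induction is 0.1 µM arabinose and high induction is 10 mM arabinose.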

The test system of experiment [4] is E. coli TESEC Mtb Alr. The note with it: compound 0.1 mM. As for the experimental part:
as §2
The source holds these as a separate data set.

The mark [5] stands for this setting: arabinose 1000 nM, raw OD600 reference: median of DMSO wells 0.294, cell-free background 0.041.
[6] abbreviates: arabinose 10000 nM, raw OD600 reference: median of DMSO wells 0.264, cell-free background 0.041.
[7] abbreviates: arabinose 100000 nM, raw OD600 reference: median of DMSO wells 0.201, cell-free background 0.041.
The mark [8] stands for this setting: arabinose 1000000 nM, raw OD600 reference: median of DMSO wells 0.193, cell-free background 0.041.
Where [9] appears, read: arabinose 10000000 nM, raw OD600 reference: median of DMSO wells 0.146, cell-free background 0.041.
Setting [10] is: arabinose induction (level): High, raw OD600 reference: median of DMSO wells 0.331, cell-free background 0.041.
Setting [11] is: arabinose induction (level): Low, raw OD600 reference: median of DMSO wells 0.417, cell-free background 0.041.
Setting [12] is: arabinose 100 nM, raw OD600 reference: median of DMSO wells 0.413, cell-free background 0.052.
Setting [13] is: arabinose 10000000 nM, raw OD600 reference: median of DMSO wells […], cell-free background 0.052.

± gives the standard deviation of the averaged measurements.

On to `O=C1c2cccc(O)c2C(=O)c2c(O)cccc21` [1,8-Dihydroxyanthraquinone], for which the growth in experiment [1] came out at 0.132 ± 0.0039; in the experiment on E. coli TESEC Mtb Alr [2] (setting [5]) it was 0.15 ± 0.013; in the experiment with E. coli TESEC Mtb Alr [2] (setting [6]), 0.0699 ± 0.015; in the experiment with E. coli TESEC Mtb Alr [2] (setting [7]) it was 0.138 ± 0.0019; in the experiment on E. coli TESEC Mtb Alr [2] (setting [8]), 0.0486 ± 0.0032; in the experiment with E. coli TESEC Mtb Alr [2] (setting [9]), 0.153 ± 0.0021. In addition, the growth in the experiment on E. coli TESEC Mtb Asd (setting [10]) stood at 0.187 ± 0.013; with E. coli TESEC Mtb Asd (setting [11]), 0.147 ± 0.0069; in experiment [3] it was 0.383 ± 0.011; in the experiment with E. coli TESEC Mtb Alr [4] (setting [12]), 0.361 ± 0.0048; with E. coli TESEC Mtb Alr [4] (setting [13]), 0.218 ± 0.013.

For `Nc1nc(O)c2ncn(CCC(CO)CO)c2n1` [Penciclovir], the growth is 0.25 ± 0.0069 in experiment [1]; 0.31 ± 0.013 with E. coli TESEC Mtb Alr [2] (setting [5]); 0.262 ± 0.0029 in the experiment with E. coli TESEC Mtb Alr [2] (setting [6]); 0.24 ± 0.042 in the experiment with E. coli TESEC Mtb Alr [2] (setting [7]); 0.18 ± 0.011 in the experiment on E. coli TESEC Mtb Alr [2] (setting [8]); 0.1665 ± 0.0015 with E. coli TESEC Mtb Alr [2] (setting [9]). In addition, the growth in the experiment on E. coli TESEC Mtb Asd (setting [10]) is 0.228 ± 0.033; in the experiment with E. coli TESEC Mtb Asd (setting [11]), 0.329 ± 0.033; in experiment [3], 0.455 ± 0.03; in the experiment with E. coli TESEC Mtb Alr [4] (setting [12]) it was 0.411 ± 0.0086; in the experiment with E. coli TESEC Mtb Alr [4] (setting [13]), 0.36 ± 0.021.

As to `CC[N+](C)(CC)CCC[n+]1c(-c2ccccc2)c2cc(N)ccc2c2ccc(N)cc21` [Propidium iodide], the growth in experiment [1] came out at 0.0949 ± 0.011; in the experiment with E. coli TESEC Mtb Alr [2] (setting [5]) it was 0.135 ± 0.023; with E. coli TESEC Mtb Alr [2] (setting [6]) it was 0.116 ± 0.028; in the experiment with E. coli TESEC Mtb Alr [2] (setting [7]), 0.15 ± 0.02; with E. coli TESEC Mtb Alr [2] (setting [8]), 0.0816 ± 0.0028; in the experiment with E. coli TESEC Mtb Alr [2] (setting [9]), 0.0888 ± 0.012. Also, the growth came out at 0.0925 ± 0.0048 in the experiment on E. coli TESEC Mtb Asd (setting [10]); 0.0953 ± 0.0048 with E. coli TESEC Mtb Asd (setting [11]); 0.0675 ± 0.0008 in experiment [3]; 0.221 ± 0.13 in the experiment on E. coli TESEC Mtb Alr [4] (setting [12]); 0.0665 ± 0.0008 in the experiment with E. coli TESEC Mtb Alr [4] (setting [13]).

On to `CC(=O)N1CCN(c2ccc(OCC3COC(Cn4ccnc4)(c4ccc(Cl)cc4Cl)O3)cc2)CC1` (stereo unspecified) [Ketoconazole], for which the growth is 0.05323 ± 0.00038 in experiment [1]; 0.0525 ± 0.0042 in the experiment with E. coli TESEC Mtb Alr [2] (setting [5]); 0.04237 ± 0.00035 in the experiment with E. coli TESEC Mtb Alr [2] (setting [6]); 0.0541 ± 0.0007 with E. coli TESEC Mtb Alr [2] (setting [7]); 0.04317 ± 0.0004 in the experiment on E. coli TESEC Mtb Alr [2] (setting [8]); 0.05383 ± 5.8e-05 with E. coli TESEC Mtb Alr [2] (setting [9]). For the same compound, the growth in the experiment on E. coli TESEC Mtb Asd (setting [10]) came out at 0.0601 ± 0.0054; with E. coli TESEC Mtb Asd (setting [11]), 0.0507 ± 0.0015; in experiment [3], 0.0814 ± 0.011; in the experiment on E. coli TESEC Mtb Alr [4] (setting [12]), 0.32 ± 0.041; in the experiment with E. coli TESEC Mtb Alr [4] (setting [13]), 0.0608 ± 0.0022.

Consider `COC(=O)Nc1nc2ccc(SC(C)C)cc2[nH]1` [Methiazole], for which the growth in experiment [1] amounted to 0.244 ± 0.0029; with E. coli TESEC Mtb Alr [2] (setting [5]) it was 0.278 ± 0.0056; with E. coli TESEC Mtb Alr [2] (setting [6]), 0.271 ± 0.0072; in the experiment with E. coli TESEC Mtb Alr [2] (setting [7]), 0.195 ± 0.013; with E. coli TESEC Mtb Alr [2] (setting [8]), 0.219 ± 0.0056; in the experiment with E. coli TESEC Mtb Alr [2] (setting [9]) it was 0.151 ± 0.0024. Besides, the growth is 0.365 ± 0.093 in the experiment on E. coli TESEC Mtb Asd (setting [10]); 0.33 ± 0.048 in the experiment with E. coli TESEC Mtb Asd (setting [11]); 0.523 ± 0.037 in experiment [3]; 0.427 ± 0.0091 in the experiment with E. coli TESEC Mtb Alr [4] (setting [12]); 0.37 ± 0.025 with E. coli TESEC Mtb Alr [4] (setting [13]).

Consider `C#C[C@]1(O)CC[C@H]2[C@@H]3CCc4cc(OC)ccc4[C@H]3CC[C@@]21C` [Ethynylestradiol 3-methyl ether], for which the growth in experiment [1] stood at 0.193 ± 0.01; in the experiment with E. coli TESEC Mtb Alr [2] (setting [5]) it was 0.279 ± 0.0063; in the experiment on E. coli TESEC Mtb Alr [2] (setting [6]), 0.262 ± 0.013; with E. coli TESEC Mtb Alr [2] (setting [7]), 0.184 ± 0.015; in the experiment on E. coli TESEC Mtb Alr [2] (setting [8]) it was 0.163 ± 0.0052; with E. coli TESEC Mtb Alr [2] (setting [9]) it was 0.149 ± 0.0072. Besides, the growth stood at 0.383 ± 0.025 in the experiment with E. coli TESEC Mtb Asd (setting [10]); 0.413 ± 0.06 in the experiment on E. coli TESEC Mtb Asd (setting [11]); 0.564 ± 0.025 in experiment [3]; 0.405 ± 0.011 with E. coli TESEC Mtb Alr [4] (setting [12]); 0.348 ± 0.024 in the experiment on E. coli TESEC Mtb Alr [4] (setting [13]).
